The values that follow come from ChEMBL document CHEMBL4513141, “CO-ADD screening of NIH (USA) - Clinical Collection” (2021).

Entries with a potency or affinity are not part of this list.

The subject of one assay is Klebsiella pneumoniae. The note with it: Concentration 20 uM; ASSAY_TEST Inhibition of Bacterial Growth; detection method Absorption (OD600); MEDIA CAMHB; plate type 384well; NBS; CORNING #3640; time 18 hr.
For another assay, the system named is Candida albicans. The note with it: 20 µM.
The subject of a further assay is Cryptococcus neoformans. The note with it: Concentration 20 uM; ASSAY_TEST Inhibition of Fungal Growth; detection method Resazurin; Absorption (OD600-OD570); plate type 384well; NBS; CORNING #3640. (In general: The colour change of resazurin is a common sign of viable cells or microbes.)

As for `C[C@H](CCC(=O)O)[C@H]1CC[C@H]2[C@@H]3C(=O)C[C@@H]4CC(=O)CC[C@]4(C)[C@H]3CC(=O)[C@]12C` [DEHYDROCHOLIC ACID], the figures for the Inhibition in the assay on Klebsiella pneumoniae, in the assay on Candida albicans and in the assay on Cryptococcus neoformans were 5.88%, 3.92% and 2.23%, respectively.
The like results for `Cl.Cl.OCCN1CCN(CCCN2c3ccccc3Sc3ccc(C(F)(F)F)cc32)CC1` [FLUPHENAZINE HYDROCHLORIDE] were, in that order, 7.98%, 1.45% and -8.76%.
The like results for `Cl.O[C@@H]1CCCC[C@H]1N1CCC(c2ccccc2)CC1` were, in that order, 4.06%, 3.46% and -7.38%.
The like results for `COCCCOc1ccnc(C[S+]([O-])c2nc3ccccc3[nH]2)c1C` (stereo not given) [RABEPRAZOLE] were, in that order, 14.6%, 5.74% and -21.21%.
With `CN(C)CCc1c[nH]c2ccc(C[C@H]3COC(=O)N3)cc12` [ZOLMITRIPTAN], the Inhibition (as a rule, the drop in the measured response relative to a control, in per cent) was 7.51% with Klebsiella pneumoniae, 2.65% in the assay on Candida albicans and 0.25% in the assay with Cryptococcus neoformans.
The corresponding values for `Oc1ncnc2[nH]ncc12` [ALLOPURINOL] are 15.5%, 2.36% and -1.92%.
The like results for `C[C@]12CCC(=O)C[C@@H]1CC[C@@H]1[C@@H]2CC[C@@]2(C)[C@H]1CC[C@]2(C)O` [MESTANOLONE] were, in that order, 3.85%, 11.7% and 4.57%.
The like results for `COc1cc(N)c(Cl)cc1C(=O)NC1CN2CCC1CC2.Cl.O` (stereo not given) [ZACOPRIDE HYDROCHLORIDE] were, in that order, -4%, 5.47% and 0.38%.
Turning to `O=C1CN=C(c2ccccc2)c2cc([N+](=O)[O-])ccc2N1` [NITRAZEPAM], the Inhibition in the assay with Klebsiella pneumoniae is 13.18%; in the assay with Candida albicans it was 3.29%; in the assay with Cryptococcus neoformans it was 1.38%.
The like results for `Cl.NCCc1ccc(O)c(O)c1` [DOPAMINE HYDROCHLORIDE] were, in that order, 13.84%, -0.19% and -1.49%.
For `CN1CCN(C(=O)O[C@H]2c3nccnc3C(=O)N2c2ccc(Cl)cn2)CC1` [ESZOPICLONE], the figures for the Inhibition with Klebsiella pneumoniae, in the assay on Candida albicans and in the assay on Cryptococcus neoformans were -5.59%, 0.3% and 4.31%, respectively.
For `CC(C)(C)NCC(O)c1cc(O)cc(O)c1.O=S(=O)(O)O` (stereo not given), the Inhibition is 12.1% in the assay with Klebsiella pneumoniae, 2.97% with Candida albicans and -9.43% with Cryptococcus neoformans.
The like results for `CS(=O)(=O)O.O=C(O[C@@H]1C[C@@H]2C[C@H]3C[C@H](C1)N2CC3=O)c1c[nH]c2ccccc12` were, in that order, 8.46%, 2.39% and 1.75%.
In the case of `CNCCC(Oc1ccc(C(F)(F)F)cc1)c1ccccc1.Cl` (stereo not given) [FLUOXETINE HYDROCHLORIDE], the figures for the Inhibition in the assay on Klebsiella pneumoniae, in the assay on Candida albicans and in the assay on Cryptococcus neoformans were 3.44%, 1.79% and -8.4%, respectively.
The corresponding values for `Br.COc1ccc2c3c1O[C@H]1C[C@@H](O)C=C[C@@]31CCN(C)C2` [GALANTAMINE HYDROBROMIDE] are 16.19%, 3.12% and -5.72%.
The corresponding values for `O=C1Nc2ccc(Cl)cc2C(c2ccccc2Cl)=NC1O` (stereo not given) [LORAZEPAM] are -5.27%, 5.15% and -2.1%.
`Cc1cc(NS(=O)(=O)c2ccc(N)cc2)no1` [SULFAMETHOXAZOLE]: the values for the Inhibition in the assay on Klebsiella pneumoniae, in the assay with Candida albicans and with Cryptococcus neoformans were 4.09%, 6.42% and 2.83%, respectively.
The like results for `COc1cc(CNC(=O)CCCC/C=C\C(C)C)ccc1O` [ZUCAPSAICIN] were, in that order, 12.92%, 4.72% and -5.9%.
The corresponding values for `CN[C@@H]1C[C@@H](c2ccc(Cl)c(Cl)c2)c2ccccc21.Cl` [INDATRALINE HYDROCHLORIDE] are -0.11%, 2.5% and -6.06%.
The corresponding values for `CC1CCC[C@H](O)CCCCCc2cc(O)cc(O)c2C(=O)O1` (stereo not given in full) are 3.64%, 2.99% and -2.51%.
For the compound `CN1[C@@H](CC(=O)c2ccccc2)CCC[C@H]1C[C@H](O)c1ccccc1.Cl` [LOBELINE HYDROCHLORIDE], the results for the Inhibition in the assay on Klebsiella pneumoniae, in the assay on Candida albicans and with Cryptococcus neoformans were 19.91%, 2.98% and -5.47%, respectively.
The corresponding values for `COc1ccc(C(CN(C)C)C2(O)CCCCC2)cc1.Cl` (stereo not given) [VENLAFAXINE HYDROCHLORIDE] are 15.76%, 3.64% and -9.68%.
The corresponding values for `CC(C)C(=O)Nc1ccc([N+](=O)[O-])c(C(F)(F)F)c1` [FLUTAMIDE] are 13.37%, 3.45% and 1.08%.
The corresponding values for `COc1ccc(CCN)cc1OC` are 8.69%, 2.72% and -1.54%.
In the case of `Cc1ncc2n1-c1ccc(Cl)cc1C(c1ccccc1F)=NC2.Cl` [MIDAZOLAM HYDROCHLORIDE], the Inhibition was 2.84% in the assay on Klebsiella pneumoniae, 3.62% in the assay on Candida albicans and -0.63% in the assay with Cryptococcus neoformans.
The like results for `CCCN1C[C@H](CSC)C[C@@H]2c3cccc4[nH]cc(c34)C[C@H]21.CS(=O)(=O)O` [PERGOLIDE MESYLATE] were, in that order, 13.95%, 2.85% and -3.89%.
The like results for `c1ccc2c(c1)Nc1ccccc1S2` [PHENOTHIAZINE] were, in that order, 1.87%, 4.65% and 6.01%.
The corresponding values for `CCC1(c2ccc(N)cc2)CCC(=O)NC1=O` (stereo not given) [AMINOGLUTETHIMIDE] are 3.02%, 2.63% and -5.32%.
On to `CC[N+](C)(C)c1cccc(O)c1.[Cl-]` [EDROPHONIUM CHLORIDE], for which the Inhibition was 15.01% in the assay with Klebsiella pneumoniae, 2.22% in the assay on Candida albicans and -6.73% in the assay on Cryptococcus neoformans.
The corresponding values for `C[C@H](CCC(=O)O)[C@H]1CC[C@H]2[C@@H]3[C@@H](O)C[C@@H]4C[C@H](O)CC[C@]4(C)[C@H]3CC[C@]12C` [URSODIOL] are 5.07%, 3.21% and -2.96%.
The like results for `CC(=O)CC(c1ccccc1)c1c([O-])c2ccccc2oc1=O.[Na+]` (stereo not given) [WARFARIN SODIUM] were, in that order, 4.09%, 3.09% and 0.59%.
The like results for `CC(=O)OCC[N+](C)(C)C.[Cl-]` [ACETYLCHOLINE CHLORIDE] were, in that order, 16.59%, 1.39% and -1.88%.
In the case of `C[N+]1(CCC(C(N)=O)(c2ccccc2)c2ccccc2)CCCCC1.[Br-]` [FENPIVERINIUM BROMIDE], the Inhibition in the assay with Klebsiella pneumoniae is -3.21%; in the assay on Candida albicans, 3.32%; in the assay with Cryptococcus neoformans, -1.41%.
The like results for `Nc1nc2ccc(Cl)cc2c2nc(-c3ccco3)nn12` [CGS-15943] were, in that order, 10.58%, 6.09% and -14.37%.
The corresponding values for `C[C@]12CC[C@H](O)CC1=CC[C@@H]1[C@@H]2CC[C@]2(C)C(=O)CC[C@@H]12` [PRASTERONE] are 10.09%, 14.5% and 2.55%.
The like results for `CC(O)(CS(=O)(=O)c1ccc(F)cc1)C(=O)Nc1ccc(C#N)c(C(F)(F)F)c1` (stereo not given) [BICALUTAMIDE] were, in that order, 7.16%, -0.48% and -5.03%.
For `CN1C(=O)CN=C(c2ccccc2)c2cc(Cl)ccc21` [DIAZEPAM], the Inhibition was 10.3% in the assay on Klebsiella pneumoniae, 2.62% with Candida albicans and -1.5% with Cryptococcus neoformans.
On to `CC(C(=O)O)c1ccc(-c2ccccc2)c(F)c1` (stereo not given) [FLURBIPROFEN], for which the results for the Inhibition in the assay with Klebsiella pneumoniae, with Candida albicans and with Cryptococcus neoformans were 4.59%, 8.89% and -3.5%, respectively.
The like results for `CC(=O)[C@H]1CC[C@H]2[C@@H]3CCC4=CC(=O)CC[C@]4(C)[C@H]3CC[C@]12C` [PROGESTERONE] were, in that order, 23.48%, 11.4% and -1.48%.
As to `C=C(C)CN1CC[C@]23c4c5ccc(O)c4O[C@H]2c2[nH]c4ccccc4c2C[C@@]3(O)C1C5.Cl.O`, the results for the Inhibition in the assay with Klebsiella pneumoniae, in the assay with Candida albicans and in the assay on Cryptococcus neoformans were 12.32%, 1.9% and -7.24%, respectively.
The corresponding values for `COC(=O)C[C@](O)(CCCC(C)(C)O)C(=O)O[C@@H]1C(OC)=C[C@]23CCCN2CCc2cc4c(cc2[C@H]13)OCO4` [OMACETAXINE MEPESUCCINATE] are 9.21%, 3.16% and 1.94%.
The like results for `CC(=O)OC1C([N+]2(C)CCCCC2)C[C@H]2C3CC[C@H]4C[C@H](OC(C)=O)C([N+]5(C)CCCCC5)CC4(C)[C@H]3CCC12C.[Br-].[Br-]` (stereo not given in full) were, in that order, 10.46%, -0.59% and -9.01%.
The like results for `COC(=O)N1CCN(C(=O)Cc2ccc(Cl)c(Cl)c2)C(CN2CCCC2)C1.O=C(O)/C=C/C(=O)O` (stereo not given) were, in that order, 6.19%, 2.42% and -1.96%.
As for `COc1ccc2[nH]cc(C3=CCNCC3)c2c1.COc1ccc2[nH]cc(C3=CCNCC3)c2c1.O=C(O)CCC(=O)O`, the results for the Inhibition in the assay with Klebsiella pneumoniae, in the assay on Candida albicans and in the assay on Cryptococcus neoformans were 15.57%, 3.46% and -20.08%, respectively.
On to `CCOC(=O)c1cncn1[C@H](C)c1ccccc1` [ETOMIDATE], for which the Inhibition in the assay with Klebsiella pneumoniae was 12.64%; in the assay on Candida albicans, 0.03%; in the assay with Cryptococcus neoformans, 0.21%.
The corresponding values for `C[N+]1(C)CCC(OC(=O)C(O)(c2ccccc2)C2CCCC2)C1.[Br-]` (stereo not given) [GLYCOPYRRONIUM BROMIDE] are 13.34%, 3.65% and -2.52%.
Regarding `C[C@]12CC[C@H]3[C@@H](CCC4=CC(=O)CC[C@@H]43)[C@@H]1CC[C@@H]2O` [NANDROLONE], the Inhibition was 5.92% in the assay on Klebsiella pneumoniae, 7.15% in the assay with Candida albicans and -1.13% in the assay on Cryptococcus neoformans.
The like results for `C[N+]1(C)CCCC(OC(=O)C(O)(c2ccccc2)c2ccccc2)C1.[Br-]` (stereo not given) [MEPENZOLATE BROMIDE] were, in that order, 9.6%, 4.42% and -1.1%.
The corresponding values for `Fc1ccc([C@@H]2CCNC[C@H]2COc2ccc3c(c2)OCO3)cc1.O=C(O)/C=C\C(=O)O` are 6.3%, 2.04% and -6.92%.
For the compound `Cn1c(=O)c2nc[nH]c2n(C)c1=O.O` [THEOPHYLLINE], the values for the Inhibition with Klebsiella pneumoniae, in the assay on Candida albicans and in the assay on Cryptococcus neoformans were 1.07%, 3.65% and 7.56%, respectively.
The like results for `O.O=P1(N(CCCl)CCCl)NCCCO1` (stereo not given) [CYCLOPHOSPHAMIDE] were, in that order, 7.22%, 0.13% and 1.2%.
The corresponding values for `C#C[C@]1(O)CC[C@H]2[C@@H]3CCC4=CC(=O)CC[C@@H]4[C@H]3CC[C@@]21C` [NORETHINDRONE] are 6.67%, 4.82% and 0.28%.
In the case of `N=C(NCc1ccc(Cl)cc1)SCCCc1c[nH]cn1` [CLOBENPROPIT], the values for the Inhibition with Klebsiella pneumoniae, in the assay with Candida albicans and in the assay with Cryptococcus neoformans were 6.85%, 2.99% and -0.61%, respectively.
In the case of `c1cncc([C@@H]2CCCN2)c1` [NORNICOTINE], the Inhibition is 9.44% in the assay on Klebsiella pneumoniae, 3.55% in the assay with Candida albicans and -7.65% in the assay on Cryptococcus neoformans.
The like results for `CCC(COC(=O)c1cc(OC)c(OC)c(OC)c1)(c1ccccc1)N(C)C.O=C(O)/C=C\C(=O)O` (stereo not given) were, in that order, 22.71%, 3.77% and -7.66%.
